Experiment [1] is described as follows: Nuclear factor erythroid 2-related factor 2/antioxidant responsive element (Nrf2/ARE) small molecule agonists: qHTS cell viability counter screen in human keratinocytes (AID 1919968; active means well fitted curve in the direction sought with a large enough effect in the repeat runs; an effect the other way counts as inactive or inconclusive; further: nearly all actives have a fitted effect of over 55% in size). The method in brief:
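KeratinoSens cells (HaCaT keratinocytes stably carrying an ARE-luciferase reporter) were seeded at 1,500 cells/well and rested 5 h at 37 C/5% CO2. They were then exposed to compounds in DMSO for 23 h. Viability was read by CellTiter-Fluor fluorescence after 1 h.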

The nature of experiment [2]: Nuclear factor erythroid 2-related factor 2/antioxidant responsive element (Nrf2/ARE) small molecule agonists: luciferase reporter gene qHTS assay in human keratinocytes (AID 1919969; further: nearly all actives have a fitted effect of over 35% in size; further: potency means the concentration at half of the fitted maximal effect). (In general: In a reporter assay the amount or activity of a reporter protein is the signal.)
Experiment [3] addresses KiSS-1 receptor (Homo sapiens) (UniProt Q969F8). As to the kind of experiment: Human kisspeptin (KISS1R) small molecule agonists, calcium flux assay in KISS1R-HEK293 cells (AID 1920064; active means well fitted curve in the direction sought with a large enough effect in the repeat runs; an effect the other way counts as inactive or inconclusive). The method in brief: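 HEK293 cells stably expressing human KISS1R were plated 18 h at 37 °C, loaded with calcium dye for 1 h at 37 °C, then given compound by pin tool. Fluorescence (Ex/Em 480/540) was read kinetically for 3 min.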

Experiment [4] can be described thus: G protein-coupled receptor (GPCR) small molecule agonists, calcium flux assay: HEK293 wild type cell line counter screen (AID 1920065). The procedure, abridged:
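Cells were plated and cultured 18 h at 37 C/5% CO2, then loaded with calcium dye for 1 h at 37 C. Compounds in DMSO were pin-transferred in agonist mode, and fluorescence (Ex/Em 480/540) was read kinetically for 3 min at 1 s intervals.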
Background: A change in cytosolic calcium serves as a functional read-out for many receptors and channels.

The nature of experiment [5]: p53 small molecule agonists, cell-based qHTS assay with rat liver microsomes (AID 1963578). The procedure, abridged: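 p53RE-bla cells were exposed to compounds together with rat liver microsomes (0.5 mg/mL final) and NADPH (0.5 mg/mL final) for 16 h at 37 C, then read by LiveBLAzer beta-lactamase fluorescence after 2 h at room temperature.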
Experiment [6] in a line: p53 small molecule agonists, cell-based qHTS assay with human liver microsomes: qHTS cell viability counter screen (AID 1963579). Further: nearly all actives have a fitted effect of over 45% in size. The procedure, abridged:
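p53RE-bla cells (4,000/well) were pre-incubated 5 h at 37 C, then given compounds in DMSO plus human liver microsomes (0.5 mg/mL final) and NADPH (0.5 mg/mL final) for 16 h at 37 C. Viability was read by CellTiter-Glo luminescence.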
On the technique in general: In qHTS, concentration-response curves come from the screen itself.

A short description of experiment [7]: p53 small molecule agonists, cell-based qHTS assay with rat liver microsomes: qHTS cell viability counter screen (AID 1963580). Further: nearly all actives have a fitted effect of over 45% in size. The method in brief: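 p53RE-bla HCT-116 cells were exposed 16 h at 37 C to compounds with rat liver microsomes (0.5 mg/mL) and NADPH (0.5 mg/mL). Viability was measured in the same wells as ATP content by CellTiter-Glo luminescence.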

Experiment [8] is described as follows: p53 small molecule agonists, cell-based qHTS assay: qHTS cell viability counter screen (AID 1963581). Further: nearly all actives have a fitted effect of over 45% in size. The procedure, abridged: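 p53RE-bla HCT-116 cells were exposed to compounds for 16 h at 37 C; after the beta-lactamase FRET read in the same wells, CellTiter-Glo was added and luminescence (intracellular ATP) read after 30 min at room temperature.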
A short description of experiment [9]: p53 small molecule agonists, cell-based qHTS assay (AID 1963582; active means well fitted activation curve with a large enough effect in the signal ratio in the repeat runs, not every such curve was filed as active; the % refers to the signal ratio). The method in brief:
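p53RE-bla beta-lactamase reporter cells rested 5 h at 37 C/5% CO2, then received compounds in DMSO by pin transfer and were incubated 16 h at 37 C. LiveBLAzer B/G FRET substrate was loaded for 2 h at room temperature before fluorescence reading.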

The target of experiment [10] is Muscarinic acetylcholine receptor M1 (Homo sapiens) (UniProt P11229). As to the kind of experiment: Cholinergic receptor muscarinic 1 (CHRM1) small molecule antagonists, cell-based qHTS assay (AID 1963588). Further: nearly all actives have a fitted effect of over 40% in size. The procedure, abridged: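 CHRM1-CHO calcium-flux assay, antagonist mode. Cells were seeded 18 h, dye-loaded 1 h at 37 C and given compound for 5 min at RT, then acetylcholine was added at 50nM. FDSS fluorescence was read 3 min; 15 concentrations, three runs.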
Sequence of Muscarinic acetylcholine receptor M1 (Homo sapiens) (P11229 whole entry, looked up): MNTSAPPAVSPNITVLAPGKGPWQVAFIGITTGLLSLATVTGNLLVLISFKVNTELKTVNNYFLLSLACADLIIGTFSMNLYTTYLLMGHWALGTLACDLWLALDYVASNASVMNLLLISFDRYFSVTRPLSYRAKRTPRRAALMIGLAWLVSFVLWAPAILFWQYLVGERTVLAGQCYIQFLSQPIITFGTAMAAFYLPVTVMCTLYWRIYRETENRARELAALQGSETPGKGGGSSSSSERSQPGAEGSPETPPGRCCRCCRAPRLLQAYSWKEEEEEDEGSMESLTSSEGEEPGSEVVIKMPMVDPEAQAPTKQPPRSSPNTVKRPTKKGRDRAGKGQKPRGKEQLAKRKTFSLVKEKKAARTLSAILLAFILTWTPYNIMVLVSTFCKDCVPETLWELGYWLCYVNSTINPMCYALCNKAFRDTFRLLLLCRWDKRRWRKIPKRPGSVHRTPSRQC

For experiment [11] the target is unchanged. As to the kind of experiment: Cholinergic receptor muscarinic 1 (CHRM1) small molecule agonists, cell-based qHTS assay (AID 1963589). Further: nearly all actives have a fitted effect of over 35% in size. The method in brief: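 CHO cells stably expressing human CHRM1, seeded 18 h at 37 C/5% CO2, dye-loaded 1 h at 37 C, then given compound in agonist mode; intracellular calcium fluorescence read kinetically at 1 s intervals. Fifteen concentrations, three independent runs.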

Experiment [12] can be described thus: cAMP Responsive Elements (CRE) small molecule antagonists, cell-based qHTS assay (AID 1963591; active means well fitted inhibition curve with a large enough effect in the signal ratio in the repeat runs, not every such curve was filed as active; the % refers to the signal ratio). The method in brief:
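CRE-bla HEK293T cells were plated 18 h at 37 °C/5% CO2, pinned with compound in DMSO, then stimulated with NKH477 at 0.25 uM final for 3 h. LiveBLAzer B/G FRET substrate was added and plates incubated 2 h at room temperature.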

For experiment [13], the target named is Beta-2 adrenergic receptor (Homo sapiens) (UniProt P07550). In words: Adrenergic beta2 receptor (ADRB2) small molecule antagonists, cell-based qHTS assay (AID 1963592). Further: series mostly up to about 92 µM; nearly all actives have a fitted effect of over 50% in size. The procedure, abridged:
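Cells (CHO, stable ADRB2 overexpression) incubated 18-20hr at 37C; compounds added from DMSO; agonist mix (1nM isoproterenol, 100uM IBMX, 25uM Ro-20-1724) added; 0.5hr RT; d2-cAMP and anti-cAMP-cryptate added; 1hr RT; 665/615 nm read.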

Experiment [14] has the same target. In words: Adrenergic beta2 receptor (ADRB2) small molecule agonists, cell-based qHTS assay (AID 1963593).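 Further: CHO cells stably overexpressing human ADRB2.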 The method in brief: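 CHO cells stably over-expressing ADRB2 were plated overnight at 37C, then dosed with compounds plus a stimulation mix containing 100uM IBMX and 25uM Ro-20-1724 for 0.5hr at room temperature. cAMP was measured by HTRF competition, 1hr.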

The target in experiment [15] is D(2) dopamine receptor (Homo sapiens) (UniProt P14416). In words: Dopamine D2 receptor (DRD2) small molecule agonists, cell-based qHTS assay (AID 1963594). Further: nearly all actives have a fitted effect of over 35% in size. The method in brief:
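HEK293 cells stably expressing human DRD2, pre-treated with PDE inhibitor Ro20-1724 (0.1 mM final) and compound 10 min at room temperature, then stimulated with NKH477 (200nM […]) for 30 min. cAMP read by HTRF (665/620 nm).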

The target of experiment [16] is 5-hydroxytryptamine receptor 2A (Homo sapiens) (UniProt P28223). As to the kind of experiment: 5-hydroxytryptamine receptor 2A (HTR2A) small molecule antagonists, cell-based qHTS assay (AID 1963586). Further: nearly all actives have a fitted effect of over 45% in size. The procedure, abridged:
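Antagonist-mode intracellular calcium assay: DOI (4 nM) added after 5 min compound pre-incubation at room temperature to dye-loaded HTR2A-CHO cells. Fluorescence followed for 3 min, sampled every second.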

For experiment [17] the target is unchanged. As to the kind of experiment: 5-hydroxytryptamine receptor 2A (HTR2A) small molecule agonists, cell-based qHTS assay (AID 1963587). Further: nearly all actives have a fitted effect of over 30% in size. The procedure, abridged: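 CHO cells stably expressing human HTR2A, plated 18 h, loaded with calcium dye 1 h at 37 C. Agonist mode: compounds added and intracellular calcium fluorescence recorded kinetically for 2 min at 1 sec intervals.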

Experiment [18] can be described thus: cAMP Responsive Elements (CRE) small molecule agonists, cell-based qHTS assay (AID 1963590). The procedure, abridged: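 CRE-bla HEK 293T cells in DMEM with 10% dialyzed FBS, NEAA, pyruvate and 25 mM HEPES were plated 18 h at 37 C/5% CO2, then exposed to compounds in DMSO for 3 h before LiveBLAzer B/G FRET substrate addition.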
Experiment [19] addresses D(2) dopamine receptor (Homo sapiens) (UniProt P14416). In words: Dopamine D2 receptor (DRD2) small molecule antagonists, cell-based qHTS assay (AID 1963595; active means well fitted inhibition curve with a large enough effect in the signal ratio in the repeat runs, with a control signal flat; the % refers to the signal ratio). The method in brief: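 HEK293 cells stably expressing DRD2 were preincubated with 0.1 mM Ro20-1724, then with compound for 10 min at room temperature. Cells were stimulated with 200 nM NKH477 plus 12 nM quinpirole for 30 min, and cAMP was read by HTRF.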

A number with no mark means an inactive call. Inconclusive results are not listed. Calls of active or inactive are those of the source. Unless noted, the call rests on the fitted dose curve.

Sequence of D(2) dopamine receptor (Homo sapiens) (P14416 whole entry, looked up): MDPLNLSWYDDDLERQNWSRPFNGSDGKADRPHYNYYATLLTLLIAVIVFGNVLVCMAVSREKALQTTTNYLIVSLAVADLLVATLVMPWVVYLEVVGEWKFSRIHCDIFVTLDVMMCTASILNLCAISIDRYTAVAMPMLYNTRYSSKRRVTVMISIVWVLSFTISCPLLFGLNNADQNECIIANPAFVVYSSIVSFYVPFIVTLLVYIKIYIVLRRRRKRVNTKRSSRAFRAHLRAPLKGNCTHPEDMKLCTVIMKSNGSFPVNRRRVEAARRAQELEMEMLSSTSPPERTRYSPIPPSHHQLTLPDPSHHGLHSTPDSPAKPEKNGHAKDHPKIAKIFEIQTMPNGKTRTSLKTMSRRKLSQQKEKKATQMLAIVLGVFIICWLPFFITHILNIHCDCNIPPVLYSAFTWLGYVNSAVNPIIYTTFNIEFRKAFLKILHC
Sequence of 5-hydroxytryptamine receptor 2A (Homo sapiens) (P28223 whole entry, looked up): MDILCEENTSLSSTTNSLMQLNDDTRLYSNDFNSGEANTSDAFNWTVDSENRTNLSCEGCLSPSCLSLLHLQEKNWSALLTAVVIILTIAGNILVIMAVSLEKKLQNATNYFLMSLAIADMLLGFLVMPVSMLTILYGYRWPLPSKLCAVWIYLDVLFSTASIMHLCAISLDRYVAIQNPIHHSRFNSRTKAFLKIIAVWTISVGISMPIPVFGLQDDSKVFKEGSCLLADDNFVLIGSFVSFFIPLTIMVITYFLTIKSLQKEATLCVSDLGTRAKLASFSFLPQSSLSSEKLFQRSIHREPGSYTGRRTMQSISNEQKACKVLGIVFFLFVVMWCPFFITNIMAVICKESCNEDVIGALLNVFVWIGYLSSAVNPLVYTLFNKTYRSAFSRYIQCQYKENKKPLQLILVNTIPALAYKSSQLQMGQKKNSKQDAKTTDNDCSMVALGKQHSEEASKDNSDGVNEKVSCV
Sequence of Beta-2 adrenergic receptor (Homo sapiens) (P07550 whole entry, looked up): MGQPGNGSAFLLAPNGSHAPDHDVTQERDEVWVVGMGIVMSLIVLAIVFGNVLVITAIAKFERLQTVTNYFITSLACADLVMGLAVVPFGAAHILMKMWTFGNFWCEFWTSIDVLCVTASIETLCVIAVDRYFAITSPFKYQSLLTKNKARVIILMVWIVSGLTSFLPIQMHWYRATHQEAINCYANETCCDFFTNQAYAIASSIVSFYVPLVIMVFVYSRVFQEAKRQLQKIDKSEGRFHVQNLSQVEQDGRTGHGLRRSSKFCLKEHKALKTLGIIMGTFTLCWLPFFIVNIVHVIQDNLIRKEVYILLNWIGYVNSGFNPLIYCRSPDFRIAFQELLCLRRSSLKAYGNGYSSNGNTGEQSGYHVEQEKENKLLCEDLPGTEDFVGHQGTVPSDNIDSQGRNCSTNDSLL
Sequence of KiSS-1 receptor (Homo sapiens) (Q969F8 whole entry, looked up): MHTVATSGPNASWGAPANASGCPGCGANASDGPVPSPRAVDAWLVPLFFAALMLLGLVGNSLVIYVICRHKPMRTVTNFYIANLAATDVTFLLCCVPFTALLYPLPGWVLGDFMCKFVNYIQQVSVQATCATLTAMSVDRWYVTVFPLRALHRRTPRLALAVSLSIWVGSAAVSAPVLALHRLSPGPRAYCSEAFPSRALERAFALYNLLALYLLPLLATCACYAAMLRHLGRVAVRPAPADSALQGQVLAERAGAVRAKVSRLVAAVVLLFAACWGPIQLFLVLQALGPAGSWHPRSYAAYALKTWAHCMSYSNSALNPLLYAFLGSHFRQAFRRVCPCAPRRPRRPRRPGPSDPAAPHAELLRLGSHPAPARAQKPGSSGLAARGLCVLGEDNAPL

For the compound `Clc1ccc(C2(Cn3cncn3)CC(Br)CO2)c(Cl)c1` (configuration not stated), the Potency result in experiment [1], in experiment [2], in [3], in experiment [4], in [5] and in experiment [6] was “inactive” each time. The Potency result in experiment [7], in experiment [8], in experiment [9], in experiment [10], in experiment [11] and in [12] was “inactive” each time. The Potency result in [13], in experiment [14] and in experiment [15] was “inactive” in each case.
For `Cc1ncsc1CCCl`, the Potency entry in [1], in experiment [2], in [3], in experiment [4], in experiment [6] and in experiment [7] was “inactive” throughout. Further, the Potency entry in [8], in experiment [16], in experiment [17], in experiment [10], in experiment [11] and in experiment [18] was “inactive” throughout. The Potency result in experiment [12], in [14], in [15] and in experiment [19] was “inactive” throughout.
As to `Cc1nnc(-c2ccccc2)c(=O)n1N`, the Potency result in experiment [1], in experiment [2], in [3], in [4], in experiment [5] and in experiment [6] was “inactive” each time. Further, the Potency entry in experiment [8], in [9], in experiment [16], in [17], in [10] and in [11] was “inactive” in each case. Moreover, the Potency entry in [18], in [12], in [13] and in experiment [19] was “inactive” throughout.
In the case of `COP(=S)(Oc1cc(Cl)c(Br)cc1Cl)c1ccccc1` (configuration not stated), the Potency result in experiment [1], in experiment [3], in [4], in [6], in [8] and in experiment [16] was “inactive” throughout. For the same compound, the Potency entry in experiment [17], in [10], in [11], in experiment [12], in experiment [13] and in [14] was “inactive” in each case. Besides, the Potency entry in [15] and in experiment [19] was “inactive” each time. For the same compound, the Potency in experiment [2] was 48.6 µM (active).
As to `OCCBr`, the Potency result in [1], in [2], in [3], in experiment [4], in experiment [6] and in [7] was “inactive” throughout. In addition, the Potency result in experiment [16], in experiment [17], in experiment [10], in experiment [18], in experiment [12] and in [13] was “inactive” in each case. In addition, the Potency entry in experiment [15] and in [19] was “inactive” in each case.
In the case of `COP(=S)(OC)Oc1ccc(S(N)(=O)=O)cc1`, the Potency entry in experiment [1], in [2], in experiment [3], in experiment [4], in [6] and in experiment [7] was “inactive” in each case. In addition, the Potency entry in experiment [8], in experiment [9], in experiment [17], in [10], in experiment [11] and in experiment [18] was “inactive” throughout. For the same compound, the Potency result in experiment [12], in experiment [13], in [15] and in experiment [19] was “inactive” each time.

Values taken from PubChem BioAssay (Tox21).
